Common to all, as to experiment: NCI-60 one-dose screen, 48 h (100 = growth as untreated, 0 = no growth, -100 = all killed)
Holding throughout (settings): 10 µM unless noted

Experiment [1] has as its system NCI-H23 lung.
Experiment [2] has as its system NCI-H226 lung.
Experiment [3] deals with NCI-H322M lung.
The test system of experiment [4] is HOP-62 NSCLC.
The test system of experiment [5] is NCI-H460 lung.
Experiment [6] deals with HOP-92 NSCLC.
In experiment [7] the test system is NCI-H522 lung.
In experiment [8] the test system is A549/ATCC NSCLC.
In experiment [9] the test system is 786-0 renal.
The test system of experiment [10] is COLO 205 colon.
Experiment [11] has as its system DU-145 prostate.
The test system of experiment [12] is K-562 leukemia.
The subject of experiment [13] is MALME-3M melanoma.
Experiment [14] concerns MDA-MB-231 breast.
Experiment [15] has as its system RXF 393 renal.
Experiment [16] relates to SF-268 CNS.
In experiment [17] the test system is SF-295 CNS.
The test system of experiment [18] is SF-539 CNS.
Experiment [19] deals with UACC-257 melanoma.
The subject of experiment [20] is M14 melanoma.

This is part of a sample that, as a whole, favours compounds with a hit. Of some 83,000 tested, about 20% had one in any assay.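 The test compound was applied at a single concentration to cells in 96-well plates for 48 hours, and percent growth was recorded.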 A number with no mark means an inactive call. Calls of active or inactive are those of the source. Rule for the calls: active = growth percent below 10; inactive = the rest.

Turning to `CC1(C)CC(=O)C2=C(C1)N(c1ccc(OC(F)(F)F)cc1)C(N)=C(C#N)C2c1ccc(Br)cc1F` (configuration not stated), the growth in [1] is 75.8%; in experiment [2] it was 33.1%; in [3], 59.1%; in experiment [4] it was 6.8% (active); in [5], 25.3%; in experiment [6] it was 39.8%. The growth in [7] was 88.6%; in experiment [8] it was 44.1%; in experiment [9], 35.7%; in experiment [10], 93.8%; in experiment [11], 96.5%; in [12], 75.5%. The growth is 46.8% in experiment [13]; 61.2% in experiment [14]; 42.9% in [15]; 36.6% in experiment [16]; 42.2% in experiment [17]; 75% in [18]. Besides, the growth is 80.9% in experiment [19] and 79.1% in [20].
In the case of `Cn1c(=O)c2nc(/C=C/c3ccccc3)c(=O)[nH]c2n(C)c1=S`, the growth in [1] was 100%; in experiment [2], 101%; in [3] it was 99.7%; in experiment [4], 100%; in experiment [5], 103%; in experiment [6], 98.1%. In addition, the growth was 102% in experiment [7]; 107% in experiment [8]; 99.8% in [9]; 121% in experiment [10]; 113% in experiment [11]; 105% in [12]. Moreover, the growth in [13] is 105%; in experiment [14], 105%; in [15], 118%; in experiment [16] it was 105%; in [17], 99.8%; in experiment [18] it was 104%. The growth is 112% in [19] and 103% in experiment [20].
In the case of `Nc1ncnc2c1c(-c1cccc(Cl)c1)nn2CC(=O)N1CCOCC1`, the growth in experiment [1] is 97.5%; in experiment [2], 93%; in experiment [3], 102%; in experiment [4], 109%; in [5], 107%; in experiment [6], 105%. Also, the growth is 102% in experiment [7]; 99.9% in [8]; 94.8% in [9]; 116% in [10]; 111% in experiment [11]; 105% in [12]. Also, the growth is 110% in [13]; 104% in [14]; 99% in experiment [15]; 98.4% in experiment [16]; 98.6% in experiment [17]; 96.2% in experiment [18]. Also, the growth in experiment [19] was 103%; in experiment [20] it was 104%.
`O=C(COc1ccc(-c2nc3cc(Cl)c(Cl)cc3[nH]2)cc1)N=Nc1c(O)[nH]c2ccc(Cl)cc12`: the growth in [1] is 70.1%; in experiment [2], 80.8%; in experiment [3], 94.9%; in experiment [4], 89.9%; in [5], 46.4%; in [6] it was 77.1%. Moreover, the growth was 97.9% in [7]; 75.9% in experiment [8]; 68.7% in experiment [9]; 74.6% in [11]; 5.55% (active) in [12]; 49.5% in [13]. Further, the growth in [14] is 76.8%; in experiment [15] it was 77.6%; in experiment [16], 89.4%; in experiment [17], 74.8%; in [18] it was 84.2%; in [19] it was 105%.
For the compound `Cc1cc(=O)n(C(=O)Nc2ccccc2Cl)c2cc(O)ccc12`, the growth in experiment [1] was 98.6%; in [2], 98.7%; in [3], 88.7%; in experiment [4] it was 89.2%; in experiment [5], 100%; in experiment [6], 79.7%. Further, the growth in [7] was 95.2%; in experiment [8], 101%; in experiment [9] it was 103%; in [11] it was 108%; in experiment [12], 109%; in experiment [13] it was 93%. In addition, the growth in [14] is 101%; in experiment [15], 109%; in [16], 95.8%; in experiment [17], 101%; in experiment [18], 97.8%; in experiment [19], 96.5%. For the same compound, the growth in experiment [20] is 96.4%.
With `Cc1c2cnccc2c(C)c2c1c1cc(C#N)ccc1n2C`, the growth was -37.4% (active) in experiment [1]; -18.6% (active) in experiment [2]; -16% (active) in experiment [3]; -25.5% (active) in experiment [4]; -19.7% (active) in [5]; -12.1% (active) in experiment [6]. The growth in experiment [7] is -71% (active); in [8] it was -19.8% (active); in experiment [9], -16.1% (active); in experiment [10] it was -37.2% (active); in experiment [11], 3.34% (active); in [12], -8.24% (active). Moreover, the growth is -77.4% (active) in [13]; -23.5% (active) in [14]; -85.1% (active) in experiment [15]; -8.27% (active) in [16]; -11.7% (active) in experiment [17]; -61.7% (active) in [18]. Moreover, the growth in experiment [19] was -29% (active); in experiment [20] it was -83.3% (active).
As to `Nc1c(C(=O)Nc2ccccc2C(F)(F)F)sc2nc3c(cc12)CCC3`, the growth in experiment [1] is 95.7%; in experiment [2], 82.6%; in experiment [3], 87.5%; in experiment [4], 88.6%; in experiment [5] it was 105%; in experiment [6], 96.6%. Further, the growth in experiment [7] is 85.7%; in experiment [8], 90.4%; in experiment [9] it was 93%; in experiment [10] it was 115%; in experiment [11] it was 108%; in experiment [12] it was 94.4%. Further, the growth in experiment [13] was 99.8%; in experiment [14], 92%; in [15], 84.6%; in experiment [16], 106%; in [17] it was 95.1%; in [18] it was 100%. The values for the growth in experiment [19] and in experiment [20] were 101% and 113%, respectively.

These data come from PubChem BioAssay (NCI).
